# AHR act = activates the human aryl hydrocarbon receptor | AHR-responsive luciferase reporter cells, luminescence | activation, % at 5 µM | P35869 | 320,000 tested, 2.5% active; in the data active = activation above about 47%;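 also: 0% = vehicle wells and 100% = reference agonist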
# hgDAF12 agonist = hgDAF-12 agonism, primary luciferase screen; activation, % at 6.8 µM; HEK293 GAL4-hgDAF12 UAS-luciferase reporter, agonist luminescence; normalized to butyrate control; 370,000 tested, 1.8% active;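 active = activation above a cutoff set at the mean of all screened compounds plus 3 SD, cut at about 10% in these data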;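 also: 0% = DMSO wells and 100% = sodium butyrate wells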
# ssDAF-12 act = S. stercoralis DAF-12 activation, primary screen. HEK293 ssDAF-12/GRIP1 lit1-tk-luc reporter, luminescence; % of 3 µM dafachronic acid response. activation, % at 6.8 µM. 370,000 tested, 1% active. AID 652126;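 active = activation above the mean over all tested compounds plus 3 SD, cut at about 0.9% in these data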;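 also: 0% = DMSO-only wells and 100% = 3 µM delta7-dafachronic acid wells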
# hcDAF12 agonist = activators of H. contortus DAF-12 nuclear receptor; HEK293 hcDAF-12 lit1-tk-luc reporter, luminescence; 0% DMSO, 100% Δ7-dafachronic acid; activation, % at 6.8 µM; 370,000 tested, 1.4% active;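 active = activation above the mean of all tested compounds plus 3 SD, cut at about 5.5% in these data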;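 also: 100% = response to 3 µM Δ7-dafachronic acid high control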
# DAX1 inh-1 = DAX1 (NR0B1) inhibition, primary screen; HEK293T StAR-luciferase reporter, SF-1/DAX-1 repression relief; inhibition, % at 6.8 µM; 370,000 tested, 1.1% active;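 active = inhibition above the mean over all tested compounds plus 3 SD, cut at about 3.6% in these data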;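 also: 0% = DAX-1 cells with DMSO and 100% = cells lacking DAX-1 with DMSO; higher inhibition means more luminescence from relief of DAX-1 repression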
# DAX1 inh-2 = inhibitors of human orphan nuclear receptor DAX1 (NR0B1); P51843; HEK293 Gal4-DAX1 luciferase reporter, luminescence; inhibition, % at 6.75 µM; 340,000 tested, 0.99% active; AID 504766;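 active = inhibition above the mean over all tested compounds plus 3 SD, cut at about 4.2% in these data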;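 also: 0% = DAX1-transfected cells with DMSO and 100% = empty-vector control cells with DMSO; inhibition shows as a rise in luminescence from relieved DAX1 repression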
# LXR ag = LXR-beta agonism as hcDAF-12 counter-screen; shares compounds with hcDAF12 agonist; 3,400 tested, under 10 active; AID 743027; HEK293 Gal4-LXR tk-luc reporter, luminescence, 24 h; normalized: DMSO 0%, positive control 100%; activation, % at 6.8 µM;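 active = mean percent activation of the reporter above a cutoff set as the average over tested compounds plus their standard deviation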
# hcDAF12 ag = confirmation of H. contortus DAF-12 agonists. shares compounds with hcDAF12 agonist. HEK293 hcDAF-12 lit1-tk-luc reporter, luminescence; % of Δ7-dafachronic acid response. activation, % at 6.8 µM. 3,400 tested, 61% active. AID 743032;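 active = mean activation across triplicate tests above the threshold derived from the earlier primary screen, cut at about 5.5% in these data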;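 also: 0% = DMSO only wells and 100% = 3 µM Δ7-dafachronic acid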
# hgDAF12 conf = hgDAF-12 agonism, confirmation assay. shares compounds with hgDAF12 agonist. HEK293 GAL4-hgDAF12 luciferase reporter, agonist mode; percent of butyrate response. activation, % at 6.8 µM. 3,300 tested, 80% active. AID 743050;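 active = mean activation over triplicate wells above the hit cutoff derived from the earlier primary screen, cut at about 11% in these data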;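 also: 0% = DMSO low control and 100% = 2 mM sodium butyrate high control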
# LXR ag 2 = counter-screen for DAF-12 agonists: agonists of human LXR-beta; shares compounds with hgDAF12 agonist; HEK293 Gal4-LXR luciferase reporter, 24 h; activation, % at 6.8 µM; 3,300 tested, under 10 active;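 active = mean activation of the triplicate above a set limit carried over from the primary screen, none filed active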
# Starred values were filed as active, the others as inactive; / = no result shown. Hits are enriched below; roughly 5.7% of the tested compounds scored in any of these assays.
SMILES,AHR act,hgDAF12 agonist,ssDAF-12 act,hcDAF12 agonist,DAX1 inh-1,DAX1 inh-2,LXR ag,hcDAF12 ag,hgDAF12 conf,LXR ag 2
O=C(NC1CC1)c1sc2cc([N+](=O)[O-])ccc2c1Cl,-1,0,-2,0,-1,0,/,/,/,/
COc1ccccc1CNC(=O)COC(=O)Cc1c[nH]c2ccccc12,4,3,0,3,1,1,/,/,/,/
Cc1ccc(CNC(=O)Nc2ccc(F)cc2)n1C,/,0,0,2,0,0,/,/,/,/
COc1ccccc1C(=O)Nc1ccc2c(c1)OCCO2,1,14*,1,6.8*,2,2,1,6.6*,14*,1
Cc1cccc(N/C=C/C(=O)c2ccc(Cl)cc2)c1,-4,14*,0,6.6*,2,4.7*,2,6.9*,22*,1
C(=N\Nc1nc(-c2ccccn2)nc2ccccc12)/c1ccccc1,-5,/,/,/,/,/,/,/,/,/
O=C(Nc1ncccc1O)c1ccc(Oc2ccccc2)cc1,0,19*,0,6.8*,3.8*,1,1,5.8*,26*,1
CCOc1ccc2nc(SCC(=O)c3ccc(Cl)s3)sc2c1,5,3,-1,-1,-1,0,/,/,/,/
COc1ccc(-c2cc(=O)c3ccccc3o2)cc1,24,20*,0,9.0*,4,8.4*,1,8.2*,15*,1
COc1ccccc1CNC(=O)C/C(C)=N/NC(=O)Cc1ccc(Cl)cc1,3,3,-1,1,0,1,/,/,/,/
CCN(CC)c1ccc(/C=C/C(=O)C2C(=O)C=C(C)OC2=O)cc1 (stereo not drawn),27,19*,0,7.7*,2,0,0,4,8,0
O=[N+]([O-])c1ccc(/C=C/c2ccc3ccccc3n2)cc1,-16,24*,1.0*,11*,3.8*,-2,2,9.7*,13*,1
COc1ccc(NC(=S)N2CCN(c3ccccn3)CC2)cc1,-2,0,-1,-1,0,-1,/,/,/,/
C[C@@H]1COc2cccc(NCCCN3CCOCC3)c2S(=O)(=O)N1,/,1,-1,2,0,/,/,/,/,/
CCOc1ccc(N2CC(C(=O)N3CCN(C(=O)c4ccco4)CC3)CC2=O)cc1 (stereo not drawn),1,1,-1,-1,0,0,/,/,/,/
O=C(OCn1ncc(Br)c(Br)c1=O)c1c(F)cccc1F,14,/,/,/,/,/,/,/,/,/
COc1cccc(-c2nc3ccccc3s2)c1,68*,17*,1.7*,15*,4.4*,1,2,11*,27*,1
CN1CCSc2ccc(C(=O)Nc3cc(F)ccc3F)cc21,31,20*,1.1*,7.2*,4.3*,9.5*,2,4,18*,1
Cn1c(N/N=C/c2cc3ccccc3nc2Cl)nc2ccccc21,42,15*,1.4*,12*,3,-2,2,11*,17*,1
CC1CCC(NC(=O)c2[nH]c(C(F)(F)F)nc2-c2ccccc2)CC1 (stereo not drawn),/,-2,-1,-1,0,/,/,/,/,/
COC(=O)Cn1cnc2c(oc3ccccc32)c1=O,5,/,/,/,/,1,/,/,/,/
CC(C)(C)NC(=O)CN1CCCN(C(=O)c2cccc(S(=O)(=O)N3CCc4ccccc43)c2)CC1,11,-1,0,1,-1,0,/,/,/,/
Cc1ccc(S(=O)(=O)/N=C(/NC(=S)Nc2ccccc2)c2ccccc2)cc1,9,28*,2.6*,14*,3,4,1,5,20*,1
CC(C)c1ccc(S(=O)(=O)N2CCN(CC(=O)c3ccc(O)c(O)c3)CC2)cc1,3,1,-1,0,0,-1,/,/,/,/
O=C(O)CSc1c(Cl)c(=O)oc2ccc(Cl)cc12,/,2,-1,0,0,2,/,/,/,/
SMILES,AHR act,hgDAF12 agonist,ssDAF-12 act,hcDAF12 agonist,DAX1 inh-1,DAX1 inh-2,LXR ag,hcDAF12 ag,hgDAF12 conf,LXR ag 2
COc1ccc(C(=O)c2coc3ccc(OC(C)=O)cc23)cc1,-1,14*,0,7.3*,2,-1,2,8.1*,23*,1
Cc1cccc(Nc2n[nH]c(C)c2[N+](=O)[O-])c1,59*,14*,0,6.8*,3.7*,2,1,5.8*,14*,1
O=C(N/N=C/c1c[nH]c2ccccc12)c1cc(-c2ccc(-c3ccccc3)cc2)n[nH]1,7,15*,1,7.8*,1,1,0,4,0,0
COc1ccc(NC(=O)N(C)C[C@@H]2OCc3cnnn3CCCC(=O)N([C@@H](C)CO)C[C@@H]2C)cc1,/,2,0,0,0,/,/,/,/,/
CC1=NC(=O)C(N=Nc2cccc(C(=O)O)c2)N1c1ccccc1 (stereo not drawn),-6,16*,1.5*,10*,3,-4,1,13*,16*,1
COc1ccccc1C(=O)COC(=O)c1ccc(-n2cnnn2)cc1,3,3,-1,-2,-1,-1,/,/,/,/
Cc1ccc(-c2nc3ccsc3c(=O)[nH]2)cc1,31,22*,1.4*,12*,3.7*,2,1,14*,15*,1
CCC(C)c1ccc(OCc2ccc(C(=O)O)o2)cc1 (stereo not drawn),-1,15*,1,10*,3,-4,1,8.7*,22*,1
COc1ccc(C(=O)CSc2nnc(-c3ccccn3)n2-c2ccccc2)cc1,/,0,-2,-2,-1,/,/,/,/,/
Clc1ccc(-c2nnc(-c3ccccc3)c(-c3ccccc3)n2)cc1,0,0,-2,-1,0,0,/,/,/,/
COc1nc(C)ccc1-c1noc(-c2cccs2)n1,14,14*,0,8.4*,3,/,1,6.2*,16*,1
Cc1csc2ncc(C(=O)NCCc3ccccc3)c(=O)n12,41,14*,1.9*,8.7*,3,2,0,6.3*,9,0
CCOc1ccc(N2CC(NS(=O)(=O)c3cccnc3)CC2=O)cc1 (stereo not drawn),0,3,-1,0,0,0,/,/,/,/
